Laboratory results taken from PubChem BioAssay (EPA / NIEHS).
Activity calls are given as the source filed them. How the source made its calls: active means hit-call score of the fitted dose curve at least 0.9, where 1 is the maximum; inactive means score below 0.9.

These compounds were tested on Monocyte Chemoattractant Protein-1 (MCP1), CCL2 (gene 6347) (assay: BSK_4H_MCP1: BioMAP Diversity Plus: 4H Assay for Monocyte Chemoattractant Protein-1 (MCP1) Biomarker Activity (AID 2283018)). Details: primary human endothelial cells (HUVEC); actives raise or lower the signal.
Procedure, shortened: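 Human umbilical vein endothelial cells (4H system) exposed to chemicals for 24 h in 96-well format. MCP-1 measured by ELISA; bidirectional fitting against DMSO, with SRB total-protein staining in parallel cultures for cytotoxicity.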

AC50, active:
CC(C)(COC(=O)c1ccccc1)COC(=O)c1ccccc1 11.3 µM
c1ccc2sc(SN(C3CCCCC3)C3CCCCC3)nc2c1 4.34 µM
CN(CCOc1ccc(CC2SC(=O)NC2=O)cc1)c1ccccn1 (configuration not stated) 3.97 µM
Cc1ccc(O)c(C(C)(C)C)c1 24.9 µM
CC(C)c1ccc(C(C)C)cc1 29.9 µM
CC1CCC(C(C)CS)CC1S (configuration not stated) 20 µM

outcome, inactive:
C[C@H]1C[C@@H]2[C@H]([C@@H](O)C[C@@]3(C)[C@H]2CC[C@]3(O)C(=O)CO)[C@@]2(C)C=CC(=O)C=C12
O=C(O)c1cn(-c2ccc(F)cc2)c2cc(N3CCNCC3)c(F)cc2c1=O
c1ccc2c(c1)c1cccc3ccc4cccc2c4c31
CC(=O)/C=C/C1=C(C)CCCC1(C)C
Cc1cc(C2(c3cc(C)c(O)cc3C)OS(=O)(=O)c3ccccc32)c(C)cc1O
O=C(O)c1ccc([N+](=O)[O-])cc1
CCCCCCCCCCCCCCCCCC(=O)OCC(CC)CCCC (configuration not stated)
OC1OC[C@@H](O)[C@H](O)[C@H]1O (some centres not stated)
CNC[C@H](O)c1cccc(O)c1
C#C[C@]1(O)CC[C@H]2[C@@H]3CCC4=Cc5oncc5C[C@]4(C)[C@H]3CC[C@@]21C

These compounds were tested on Human Leukocyte Antigen - DR isotype (HLADR), HLA-DRA (gene 3122) (assay: BSK_3C_HLADR: BioMAP Diversity Plus: 3C Assay for Human Leukocyte Antigen - DR isotype (HLADR) Biomarker Activity (AID 2283019;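 on outcome: ELISA of cell-surface HLA-DR on HUVEC 24 h after dosing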)). Details: primary human endothelial cells (HUVEC); actives raise or lower the signal.
Procedure, shortened: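 Primary human umbilical vein endothelial cells (3C system) were dosed with compound and cell-surface HLA-DR was quantified by ELISA at 24 h. Activity was fitted bidirectionally against DMSO as negative control and baseline.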

AC50, active:
CC(C)(COC(=O)c1ccccc1)COC(=O)c1ccccc1 27.8 µM
c1ccc2sc(SN(C3CCCCC3)C3CCCCC3)nc2c1 10.2 µM
CN(CCOc1ccc(CC2SC(=O)NC2=O)cc1)c1ccccn1 (configuration not stated) 9.42 µM
Cc1ccc(O)c(C(C)(C)C)c1 29.8 µM
c1ccc2c(c1)c1cccc3ccc4cccc2c4c31 0.206 µM
CC(C)c1ccc(C(C)C)cc1 34.6 µM
C#C[C@]1(O)CC[C@H]2[C@@H]3CCC4=Cc5oncc5C[C@]4(C)[C@H]3CC[C@@]21C 20 µM
CC1CCC(C(C)CS)CC1S (configuration not stated) 35.1 µM

outcome, inactive:
C[C@H]1C[C@@H]2[C@H]([C@@H](O)C[C@@]3(C)[C@H]2CC[C@]3(O)C(=O)CO)[C@@]2(C)C=CC(=O)C=C12
O=C(O)c1cn(-c2ccc(F)cc2)c2cc(N3CCNCC3)c(F)cc2c1=O
CC(=O)/C=C/C1=C(C)CCCC1(C)C
Cc1cc(C2(c3cc(C)c(O)cc3C)OS(=O)(=O)c3ccccc32)c(C)cc1O
O=C(O)c1ccc([N+](=O)[O-])cc1
CCCCCCCCCCCCCCCCCC(=O)OCC(CC)CCCC (configuration not stated)
OC1OC[C@@H](O)[C@H](O)[C@H]1O (some centres not stated)
CNC[C@H](O)c1cccc(O)c1
